Source: PubChem BioAssay AID1159580 (chemical genetic matrix, 2015)
Among all 5,500 compounds or so, about 2,000 (36%) were called active. Roughly 18% stayed inconclusive and do not appear here. No stated cut-off is given here; in the data, active means normalized growth mostly below about 0.91 (no sharp cut-off); inconclusive means no clear call, values can overlap the other calls; inactive means mostly above about 0.92. Some of the results follow.

Experiment: chemical genetic growth profiling, strain panel (AID 1159580);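 further: tested at 20 µM; growth read once vehicle control cultures reached saturation at 30 °C; 1 = growth at the plate median or of vehicle wells; lower values mean less growth of the strain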
Settings: S. cerevisiae deletion strains, growth OD

Measured: normalized growth

CC1=NN(c2ccccc2)C(=O)C1
active: locus YDR318W, strain mcm21, hits give low values 0.904 | locus YDR392W, strain spt3, hits give low values 0.609 | locus YIL125W, strain kgd1, hits give low values 0.93
inactive: locus YAL021C, strain ccr4, hits give low values 0.982 | locus YAL026C, strain drs2, hits give low values 0.959 | locus YAL030W, strain snc1, hits give low values 0.998 | locus YBL061C, strain skt5, hits give low values 0.987 | locus YBR009C, strain hhf1, hits give low values 0.936 | locus YBR021W, strain FUR4, hits give low values 0.993 | locus YBR023C, strain chs3, hits give low values 0.983 | locus YBR171W, strain sec66, hits give low values 0.994 | locus YBR229C, strain ROT2, hits give low values 0.978 | locus YBR231C, strain swc5, hits give low values 0.979 | locus YBR279W, strain paf1, hits give low values 0.979 | locus YCL011C, strain gbp2, hits give low values 0.98 | locus YCL016C, strain dcc1, hits give low values 0.965 | locus YCL029C, strain bik1, hits give low values 0.982 | locus YCL061C, strain MRC1, hits give low values 0.985 | locus YCL069W, strain vba3, hits give low values 0.986 | locus YCR088W, strain abp1, hits give low values 0.993 | locus YDL005C, strain med2, hits give low values 0.975 | locus YDL035C, strain GPR1, hits give low values 0.955 | locus YDL040C, strain nat1, hits give low values 0.978 | locus YDL074C, strain BRE1, hits give low values 0.912 | locus YDL101C, strain DUN1, hits give low values 0.957 | locus YDL134C, strain PPH21, hits give low values 0.971 | locus YDL185W, strain tfp1, hits give low values 0.976 | locus YDL192W, strain arf1, hits give low values 0.918 | locus YDR001C, strain nth1, hits give low values 0.994 | locus YDR069C, strain doa4, hits give low values 0.969 | locus YDR101C, strain arx1, hits give low values 1.01 | locus YDR137W, strain rgp1, hits give low values 0.899 | locus YDR159W, strain sac3, hits give low values 0.957 | locus YDR162C, strain NBP2, hits give low values 0.925 | locus YDR195W, strain ref2 1 | locus YDR297W, strain sur2, hits give low values 0.983 | locus YDR334W, strain swr1, hits give low values 0.992 | locus YDR335W, strain msn5, hits give low values 0.99 | locus YDR388W, hits give low values 0.958 | locus YDR502C, strain sam2, hits give low values 0.934 | locus YEL003W, strain gim4, hits give low values 0.97 | locus YEL037C, strain rad23, hits give low values 0.994 | locus YEL061C, strain CIN8 (second series), hits give low values 0.988 | locus YEL061C, strain CIN8, hits give low values 0.992 | locus YER015W, strain faa2, hits give low values 0.987 | locus YER016W, strain bim1, hits give low values 0.99 | locus YER110C, hits give low values 0.98 | locus YER111C, strain swi4, hits give low values 0.989 | locus YER155C, strain BEM2 (second series), hits give low values 0.917 | locus YER155C, strain BEM2, hits give low values 0.991 | locus YER167W, strain BCK2, hits give low values 0.952 | locus YFR010W, strain ubp6, hits give low values 0.983 | locus YGL078C, strain dbp3, hits give low values 0.98 | locus YGL086W, strain mad1, hits give low values 0.955 | locus YGL167C, strain pmr1, hits give low values 0.982 | locus YGL173C, strain kem1, hits give low values 0.974 | locus YGL227W, strain vid30, hits give low values 0.995 | locus YGL240W, strain doc1, hits give low values 0.952 | locus YGL248W, strain PDE1, hits give low values 0.963 | locus YGL253W, strain hxk2, hits give low values 0.976 | locus YGR135W, strain pre9, hits give low values 0.914 | locus YGR252W, strain gcn5, hits give low values 0.867 | locus YHR013C, strain ard1, hits give low values 0.881 | locus YHR027C, strain rpn1, hits give low values 0.985 | locus YHR030C, strain SLT2, hits give low values 0.987 | locus YHR079C, strain IRE1 (second series), hits give low values 0.981 | locus YHR094C, strain hxt1, hits give low values 0.982 | locus YHR129C, strain ARP1, hits give low values 0.972 | locus YHR142W, strain chs7, hits give low values 0.972 | locus YHR200W, strain rpn10, hits give low values 0.975 | locus YIL066C, strain RNR3, hits give low values 0.929 | locus YIL073C, strain SPO22, hits give low values 0.898 | locus YIR030C, strain dcg1, hits give low values 0.978 | locus YJL092W, strain hpr5, hits give low values 0.985 | locus YJL095W, strain BCK1 (second series), hits give low values 0.983 | locus YJL095W, strain BCK1, hits give low values 0.935 | locus YJL115W, strain asf1, hits give low values 0.983 | locus YJL129C, strain trk1, hits give low values 0.985 | locus YJL134W, strain LCB3, hits give low values 0.981 | locus YJL154C, strain vps35, hits give low values 0.997 | locus YJL164C, strain tpk1, hits give low values 0.973 | locus YJL166W, strain qcr8, hits give low values 0.949 | locus YJL168C, strain set2, hits give low values 0.993 | locus YJL187C, strain SWE1 (second series), hits give low values 0.986 | locus YJL187C, strain SWE1, hits give low values 0.983 | locus YJR043C, strain POL32, hits give low values 0.998
